High-throughput results deposited in PubChem BioAssay by National Center for Advancing Translational Sciences (NCATS).
The list is not random: actives were taken first. Their share in the collection is about 5.2%.
Sfp inh: qHTS Assay for Inhibitors of Bacillus subtilis Sfp phosphopantetheinyl transferase (PPTase) | 4'-phosphopantetheinyl transferase ffp (Bacillus subtilis), Q9F4F7 | Biochemical Sfp PPTase activity, qHTS | Potency, µM, hits mostly inhibitors | 3.5% of 310,000 active | AID 1490, 2009;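 also: the enzyme is Sfp with the accession as filed and its product quenches rhodamine fluorescence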
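Sfp 15 nM + cpd, 15 min RT; start w/ rhodamine-CoA 5 uM, BHQ-2-YbbR 12.5 uM (final); 50 mM Hepes pH 7.6, 10 mM MgCl2, 0.01% NP-40, 0.01% BSA; read 525/598 nm at 0 and 30 min.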
mIDH1 inhibitor: qHTS for Inhibitors of mutant isocitrate dehydrogenase 1 (IDH1): qHTS | IDH1-R132H enzyme, NADPH consumption, diaphorase/resazurin fluorescence | 0.093% of 390,000 active | Potency, µM (highest dose often 76.6 µM), usual class: inhibitors | Isocitrate dehydrogenase [NADP] cytoplasmic (Homo sapiens), O75874 | AID 602179, 2012; also: nearly all actives have a fitted effect of over 65% in size
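IDH1-R132H (0.5 ug/mL dispensed) in pH 7.5 Tris buffer was preincubated 30 min with compound, then given a substrate mix of 0.016 mM NADPH and 2 mM alpha-KG for 80 min at room temperature; remaining NADPH was read by diaphorase/resazurin fluorescence.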
TrxR1 substrate: qHTS Assay for Substrates of Mammalian Selenoprotein Thioredoxin Reductase 1 (TrxR1): qHTS. Potency, µM (doses to about 114 µM). purified TrxR1 substrate turnover, NADPH consumption readout. 0.01% of 390,000 active; also: nearly all actives have a fitted effect of over 50% in size
Target sequence (O89049 whole entry, looked up): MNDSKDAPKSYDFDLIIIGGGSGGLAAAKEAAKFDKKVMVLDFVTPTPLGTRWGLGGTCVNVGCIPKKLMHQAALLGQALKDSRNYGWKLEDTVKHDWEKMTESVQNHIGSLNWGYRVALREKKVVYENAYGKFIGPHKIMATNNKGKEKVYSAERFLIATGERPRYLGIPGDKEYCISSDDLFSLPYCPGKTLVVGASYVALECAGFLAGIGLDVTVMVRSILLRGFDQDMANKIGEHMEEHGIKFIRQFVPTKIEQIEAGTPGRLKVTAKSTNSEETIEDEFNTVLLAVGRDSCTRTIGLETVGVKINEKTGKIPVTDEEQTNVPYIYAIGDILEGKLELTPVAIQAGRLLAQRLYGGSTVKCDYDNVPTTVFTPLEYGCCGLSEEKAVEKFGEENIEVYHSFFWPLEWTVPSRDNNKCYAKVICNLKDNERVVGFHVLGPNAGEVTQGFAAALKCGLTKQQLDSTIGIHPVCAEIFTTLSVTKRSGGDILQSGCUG
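Rat TrxR1, dispensed at 90 nM, was prereduced with 400 uM NADPH (final) for 5 min at ~22 deg C, then incubated with compound 15 min before 400 uM selenite. A first-read NADPH fluorescence drop versus no-compound background flagged substrates.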
VDR inhibitor: Inhibitors of the vitamin D receptor (VDR): qHTS | VDR-SRC2-3 peptide fluorescence polarization, 2 h | Potency, µM, most hits filed as inhibitors | AID 504847, 2011 | Vitamin D3 receptor (Homo sapiens), P11473 | 0.93% of 400,000 active
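Reagent solutions, kept cold and dark, are dispensed first; compounds are then pinned in at 23 nl, plates briefly spun, and incubated 2 h at ambient temperature. Inhibition of VDR–SRC2-3 peptide binding is read by fluorescence polarization.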
TrxR1 inh: qHTS Assay for Inhibitors of Mammalian Selenoprotein Thioredoxin Reductase 1 (TrxR1): qHTS | Thioredoxin reductase 1, cytoplasmic (Rattus norvegicus), O89049 | recombinant rTrxR1, NADPH fluorescence consumption, selenite substrate | Potency, µM (highest dose often 114 µM), usual class: inhibitors | 1% of 390,000 active | AID 588453, 2011; also: nearly all actives have a fitted effect of over 65% in size
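Rat TrxR1 (90 nM in the dispensed reagent) was pre-reduced with 400 uM NADPH for 5 min at room temperature, then incubated with compound for 15 min. After 400 uM selenite was added, NADPH fluorescence (Ex 340/Em 450 nm) was followed for 8 min.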
PLK1 PBD inh: qHTS for Inhibitors of PLK1-PDB (polo-like kinase 1 - polo-box domain): Primary Screen | Plk1 PBD binding of FITC phosphopeptide, fluorescence polarization | Potency, µM, hits mostly inhibitors | 2.8% of 360,000 active; also: series mostly up to about 57 µM; nearly all actives have a fitted effect of over 65% in size
Hits are given with their value; ! = not active in a repeat; [ ] = another dose, or the depositor's remark. Calls follow the shape of the dose curve; as a rule, active = well fitted curve in the direction sought with a large enough effect; inconclusive = small, poorly fitted or top-dose-only effect, or another doubt; inactive = no such curve, though single readings can be large; an effect the other way counts as inactive or inconclusive.

Results for COc1cc(/C=C2/SC(=S)N(Cc3ccccc3)C2=O)cc(Cl)c1O ?
Sfp inh: inactive; mIDH1 inhibitor: inconclusive; TrxR1 substrate: inactive; VDR inhibitor: inactive; TrxR1 inh: inactive; PLK1 PBD inh: inactive

Results for CCC1=C/C(=C/N(C)c2ccccc2)C(=O)S1 ?
Sfp inh: 50.1µM; mIDH1 inhibitor: inactive; TrxR1 substrate: inactive; VDR inhibitor: inconclusive; TrxR1 inh: inactive; PLK1 PBD inh: inconclusive

How did O=S1(=O)CCO[C@H]2CCCC[C@@H]2N1Cc1ccccc1F do in these assays?
TrxR1 substrate: inactive; TrxR1 inh: inactive

Results for CN(c1ccccc1)S(=O)(=O)CS(=O)(=O)N(C)c1ccccc1 ?
mIDH1 inhibitor: inactive; TrxR1 substrate: inactive; VDR inhibitor: inactive; TrxR1 inh: inactive; PLK1 PBD inh: inactive

How did CCOC(=O)CC1C(=O)NCCN1C(=O)c1cccc(OC)c1 (configuration not stated) do in these assays?
Sfp inh: inactive; mIDH1 inhibitor: inactive; TrxR1 substrate: inactive; VDR inhibitor: inactive; TrxR1 inh: inactive; PLK1 PBD inh: inactive

How did Oc1cccc(/C=N/NC(=S)Nc2cccnc2)c1O do in these assays?
Sfp inh: inconclusive; mIDH1 inhibitor: inactive; TrxR1 substrate: inactive; VDR inhibitor: inactive; TrxR1 inh: inactive; PLK1 PBD inh: inactive

What do the screens show for `COc1ccc(/C=C/C(=O)O)cc1S(=O)(=O)N1CCCC1`?
Sfp inh: inactive; mIDH1 inhibitor: inactive; TrxR1 substrate: inactive; VDR inhibitor: inactive; TrxR1 inh: inactive; PLK1 PBD inh: inactive

What do the screens show for `CCc1cccc(CC)c1NC(=O)CCS(=O)(=O)c1ccc(Br)cc1`?
mIDH1 inhibitor: inactive; TrxR1 substrate: inactive; VDR inhibitor: inactive; TrxR1 inh: inactive

Results for COc1cc(OC)c(C2CC(=O)N3CN(C)CSC3=C2C#N)cc1OC (configuration not stated) ?
Sfp inh: 3.5µM; mIDH1 inhibitor: inactive; TrxR1 substrate: inactive; VDR inhibitor: inconclusive; TrxR1 inh: inactive; PLK1 PBD inh: 15µM

How did CCc1cc2c(SCC(=O)N3CC(=O)Nc4ccccc43)ncnc2s1 do in these assays?
Sfp inh: inactive; mIDH1 inhibitor: inactive; TrxR1 substrate: inactive; VDR inhibitor: inconclusive; TrxR1 inh: inactive; PLK1 PBD inh: 27µM

Results for Cc1c(CCCl)c(Cl)n2c(nc3ccccc32)c1C#N ?
mIDH1 inhibitor: inactive; TrxR1 substrate: inactive; VDR inhibitor: inconclusive; TrxR1 inh: 2.2µM; PLK1 PBD inh: inactive

How did O=c1[nH]c(CNCc2cccnc2)nc2ccccc12 do in these assays?
Sfp inh: 25.1µM; mIDH1 inhibitor: inactive; TrxR1 substrate: inactive; VDR inhibitor: inactive; TrxR1 inh: inactive; PLK1 PBD inh: inactive

What do the screens show for `CC1=C[C@@H](O)CC(C)(C)[C@@H]1/C=C/C(C)=C/C=C/C(C)=C/C=C/C=C(C)/C=C/C=C(C)/C=C/C1=C(C)C[C@H](O)CC1(C)C`?
Sfp inh: 50µM; VDR inhibitor: 28µM

Results for O=C(CCc1ccc(O)cc1)c1c(O)cc(O)cc1O ?
Sfp inh: 50µM!; mIDH1 inhibitor: inactive; TrxR1 substrate: inactive; VDR inhibitor: inactive; TrxR1 inh: 10µM; PLK1 PBD inh: inactive

What do the screens show for `Cc1c(C(=O)N2CCOCC2)c(S(=O)(=O)Nc2ccc(C(C)C)cc2)c(C)n1C`?
Sfp inh: inactive; mIDH1 inhibitor: inactive; TrxR1 substrate: inactive; VDR inhibitor: inconclusive; TrxR1 inh: inactive; PLK1 PBD inh: 26.7µM

What do the screens show for `CC1=CC(=O)C(C(C)C)=C/C1=N/OC(=O)c1cccc([N+](=O)[O-])c1`?
Sfp inh: inconclusive; mIDH1 inhibitor: inactive; TrxR1 substrate: inactive; VDR inhibitor: inactive; TrxR1 inh: 13µM; PLK1 PBD inh: 3.8µM

What do the screens show for `O=C(N/N=C/c1cc(Cl)c(O)c(Cl)c1)c1cc2c(ccc3ccccc32)o1`?
Sfp inh: inconclusive; mIDH1 inhibitor: inactive; TrxR1 substrate: inactive; VDR inhibitor: inactive; TrxR1 inh: inactive; PLK1 PBD inh: 24µM

What do the screens show for `COc1ccccc1NC(=O)Nc1nc(CC(=O)N2CCN(c3ccccc3OC)CC2)cs1`?
mIDH1 inhibitor: inactive; TrxR1 substrate: inactive; VDR inhibitor: inactive; TrxR1 inh: inactive; PLK1 PBD inh: inactive

Results for CCCNC(=O)c1ccccc1SCc1c(C)noc1C ?
Sfp inh: inactive; mIDH1 inhibitor: inactive; TrxR1 substrate: inactive; VDR inhibitor: inactive; TrxR1 inh: inactive; PLK1 PBD inh: inactive

What do the screens show for `CN1CC[C@H](c2c(O)cc(O)c3c(=O)cc(-c4ccccc4Cl)oc23)[C@@H](O)C1`?
TrxR1 substrate: inactive; VDR inhibitor: inactive; TrxR1 inh: inactive

How did O=C(Nc1ccc(Cl)cc1)N1CCc2ccccc2C1 do in these assays?
Sfp inh: 79.4µM; mIDH1 inhibitor: inactive; TrxR1 substrate: inactive[11.4 µM]; VDR inhibitor: inactive; TrxR1 inh: inactive[11.4 µM]; PLK1 PBD inh: inactive

How did Cc1cccc(-n2c(-c3ccncc3)n[nH]c2=S)c1 do in these assays?
Sfp inh: 79µM; mIDH1 inhibitor: inactive; TrxR1 substrate: inactive; VDR inhibitor: inactive; TrxR1 inh: inactive; PLK1 PBD inh: inactive

Results for CCCCCCC[n+]1ccc(C)c2ccccc21 ?
TrxR1 substrate: inactive; TrxR1 inh: inactive

How did Cc1noc(NS(=O)(=O)c2ccc(NC(=O)CSc3nc4c(cc3C#N)CCCC4)cc2)c1C do in these assays?
Sfp inh: inconclusive; mIDH1 inhibitor: inactive; TrxR1 substrate: inactive; VDR inhibitor: inactive; TrxR1 inh: inactive; PLK1 PBD inh: inconclusive

What do the screens show for `COC(=O)c1ccc(C2NC(c3ccc4c(c3)OCO4)=CC(c3ccccc3O)N2)cc1` (configuration not stated)?
TrxR1 substrate: inactive; VDR inhibitor: inconclusive; TrxR1 inh: inactive

Results for O=c1ccc2ccccc2[nH]1 ?
Sfp inh: inactive; VDR inhibitor: inactive

How did O=C(NCc1ccc(F)cc1)NC(=O)c1ccc(Cl)cc1 do in these assays?
Sfp inh: inactive; mIDH1 inhibitor: inactive; TrxR1 substrate: inactive; VDR inhibitor: inactive; TrxR1 inh: inactive; PLK1 PBD inh: inactive

How did CN(Cc1ccccc1)/[N+]([O-])=N/Oc1ccc([N+](=O)[O-])cc1[N+](=O)[O-] do in these assays?
TrxR1 substrate: inactive; TrxR1 inh: 2.82µM
